Compounds with a hit are over-represented: about 3% of the library has one in this group of screens.
KDM5B inh: blocks human KDM5B histone demethylase activity; Q9UGL1; 220,000 compounds, 2.6% hits; AID 1347165; Potency, µM (highest dose often 57.7 µM), most hits filed as inhibitors; KDM5B demethylase, FDH-coupled NADH fluorescence (FDH is formaldehyde dehydrogenase); note: potency is the fitted concentration of half-maximal effect; 0% is about no effect; nearly all actives have a fitted effect of over 70% in size
Target sequence (Q9UGL1 whole entry, looked up): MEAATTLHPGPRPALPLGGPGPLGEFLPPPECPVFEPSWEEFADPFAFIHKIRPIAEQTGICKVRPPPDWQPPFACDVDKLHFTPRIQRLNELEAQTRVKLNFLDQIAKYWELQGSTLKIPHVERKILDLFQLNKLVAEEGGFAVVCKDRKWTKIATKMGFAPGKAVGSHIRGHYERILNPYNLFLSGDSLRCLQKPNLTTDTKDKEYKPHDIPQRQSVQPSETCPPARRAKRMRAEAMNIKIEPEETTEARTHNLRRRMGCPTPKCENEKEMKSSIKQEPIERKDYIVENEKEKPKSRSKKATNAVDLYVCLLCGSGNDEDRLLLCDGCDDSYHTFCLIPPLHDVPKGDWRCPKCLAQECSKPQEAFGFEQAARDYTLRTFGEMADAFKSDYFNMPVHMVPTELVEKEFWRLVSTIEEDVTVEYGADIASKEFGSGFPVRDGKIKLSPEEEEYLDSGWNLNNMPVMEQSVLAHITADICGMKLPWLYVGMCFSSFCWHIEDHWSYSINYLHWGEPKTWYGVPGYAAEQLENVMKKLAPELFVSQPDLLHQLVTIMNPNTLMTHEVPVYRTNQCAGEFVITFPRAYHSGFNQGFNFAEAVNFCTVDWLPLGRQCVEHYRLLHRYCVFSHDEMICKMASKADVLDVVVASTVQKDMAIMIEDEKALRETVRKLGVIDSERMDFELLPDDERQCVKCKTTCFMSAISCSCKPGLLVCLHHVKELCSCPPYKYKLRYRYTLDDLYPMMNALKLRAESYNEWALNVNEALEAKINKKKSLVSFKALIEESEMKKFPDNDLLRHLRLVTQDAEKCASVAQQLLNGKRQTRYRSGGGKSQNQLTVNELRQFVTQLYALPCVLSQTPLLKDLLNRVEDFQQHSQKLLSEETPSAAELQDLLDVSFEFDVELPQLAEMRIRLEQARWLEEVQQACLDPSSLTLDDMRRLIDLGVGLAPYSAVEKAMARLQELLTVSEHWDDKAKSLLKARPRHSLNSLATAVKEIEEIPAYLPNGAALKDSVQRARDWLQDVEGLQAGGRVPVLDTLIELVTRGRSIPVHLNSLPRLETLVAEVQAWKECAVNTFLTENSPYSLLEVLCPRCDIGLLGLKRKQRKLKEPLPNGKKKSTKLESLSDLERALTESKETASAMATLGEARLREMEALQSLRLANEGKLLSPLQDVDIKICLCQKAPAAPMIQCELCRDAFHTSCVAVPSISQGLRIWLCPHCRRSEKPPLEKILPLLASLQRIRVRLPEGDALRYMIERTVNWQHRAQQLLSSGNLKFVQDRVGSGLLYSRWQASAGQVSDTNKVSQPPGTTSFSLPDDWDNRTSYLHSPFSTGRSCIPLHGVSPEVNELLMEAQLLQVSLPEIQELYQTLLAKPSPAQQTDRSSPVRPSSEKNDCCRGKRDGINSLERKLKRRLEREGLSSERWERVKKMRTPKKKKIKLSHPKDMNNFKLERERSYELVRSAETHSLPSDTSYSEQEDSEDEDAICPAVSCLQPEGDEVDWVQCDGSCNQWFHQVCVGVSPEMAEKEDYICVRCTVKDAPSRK
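Compound dilutions met 200 nM (final) KDM5BΔAP for 10 min at room temperature before substrate addition. The substrate mix held 12.5 µM H3K4me3 with cofactors 25 µM α-ketoglutarate and 50 µM Fe²⁺. NADH signal gain over 30 min defined activity.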
SNCA viab count: cell viability loss counter-screen. HEK-293-SNCA-luc viability, GF-AFC fluorescence, 24 h. Potency, µM (titrated, usually from 57.1 µM), without a hit: at the top dose activity change, negative = cytotoxicity, hits mostly cytotoxic. 150,000 compounds, 0.12% hits;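 note: potency is the fitted concentration of half-maximal effect; 0% = DMSO-treated cells and -100% = medium-only wells without cells; nearly all actives have a fitted effect of over 30% in size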
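HEK-293-SNCA-luc cells (1500/well) plated 24 h, then exposed 24 h to a dilution series; GF-AFC added 30 min at 37C, fluorescence 405/540 nm; normalised to medium-only and DMSO wells, Hill fit.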
IP6K1 inhibitor: blocks human inositol hexakisphosphate kinase 1 | Q92551 | IP6K1 kinase, ADP-Glo luminescence, 2 h; active compounds read low | activity change, % (series mostly up to about 58 µM) | 140,000 compounds, 0.81% hits | AID 1645851; in the data active = activity change below about -25%; note: % is set by controls: 0 for no effect and ±100 for the full control effect
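ADP-Glo luminescence measures ADP made by human IP6K1 during a 2 h RT reaction with ATP/IP6 (mix at 1.3 mM/130 uM); top library doses 57.5 and 19.1 uM final.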
SNCA expr inhib: reduces expression of the alpha-synuclein gene; HEK-293 SNCA-luciferase knock-in, luminescence, 24 h; Potency, µM (doses to about 57.2 µM), without a hit: top-dose activity change, negative = inhibition, actives largely listed as inhibitors; 140,000 compounds, 0.17% hits; AID 1671194;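 note: potency is the fitted concentration of half-maximal effect; plate controls were DMSO cells for no effect and cell-free wells for full effect; nearly all actives have a fitted effect of over 45% in size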
IP6K1 conf: confirmation of human IP6K1 inhibitors | shares compounds with IP6K1 inhibitor | recombinant IP6K1 kinase, ADP-Glo luminescence, 2 h | Potency, µM (highest dose often 49 µM), for inactives: at the top dose activity change, negative = inhibition, actives largely listed as inhibitors | 1,200 compounds, 13% hits; note: potency is the fitted concentration of half-maximal effect; % is set by controls: 0 for no effect and ±100 for the full control effect; nearly all actives have a fitted effect of over 65% in size
Active calls of the source: *; i = inactive; ? = inconclusive; / = not tested or not shown; ! = not active in a repeat; [ ] = dose if it differs, or a comment. Unless noted, calls come from the whole dose curve; as a rule, active = well fitted curve in the direction sought with a large enough effect; inconclusive = small, poorly fitted or top-dose-only effect, or another doubt; inactive = no such curve, though single readings can be large; an effect the other way counts as inactive or inconclusive.

SMILES	KDM5B inh	SNCA viab count	IP6K1 inhibitor	SNCA expr inhib	IP6K1 conf
CCOC(=O)COc1ccc2c(c1)O/C(=C\c1sccc1C)C2=O	i	/	/	/	/
COc1ccc(-c2cc(C(=O)NCc3c(C)cc(C)[nH]c3=O)c3c(c2)N(C(C)C)CCO3)cc1OC	35µM*	-14%	-27*	?	?
O=C(Nc1ccc(Cl)cc1)c1cc(-c2ccc[nH]2)n[nH]1	i	0%	16	49%	0%
Fc1ccc(CNc2nc(-c3ccccc3C(F)(F)F)nc3ccccc23)cc1	/	/	/	/	-2%
CCOC(=O)c1ccc(NC(=O)CSc2nnc(-c3ccncc3)n2-c2ccccc2)cc1	i	0%	-27*	28%	21%
CN(C)C(=O)c1nc(-c2ccccc2)c2ccccn12	i	5%[87.6 µM]	21	36%[87.6 µM]	/
O=C(NC1CC1)C1CCN(c2nc3ncccc3o2)CC1	/	1%[87.6 µM]	10	17%[87.6 µM]	/
Cn1cc(CN(C(=O)c2ccc3nc(-c4ccccc4)cn3c2)C2CC2)cn1	?	2%	-11	19%	/
CCCn1nc(C(=O)Nc2nc(C(C)=O)cs2)c2ccccc2c1=O	i	/	/	/	/
Cc1ccc(NS(=O)(=O)c2ccc3c(c2)c(=O)n(CC(=O)N2CCCCCC2)c(=O)n3C)cc1C	i	/	/	/	/
COc1cccc(-c2ccc3c(N)c(C(=O)Nc4ccccc4C)sc3n2)c1	?	?	-26*	?	2%
Cc1ccccc1NC(=O)c1c(C)oc2ccc(O)c(CN3CCCCCC3)c12	?	-10%	-26*	14%	-9%
COc1ccc(NC(=O)c2cc(-c3ccc[nH]3)n[nH]2)cc1F	i	-2%	13	1%	?
Cc1ccc(C(=O)Nc2noc3ccccc23)cc1	/	-10%	-55*	/	?
CN1CCc2c(sc3c2C(=O)NC(c2ccc(OC(=O)c4ccc(Cl)cc4)cc2)N3)C1 (stereo not drawn)	?	24%	-2	-17%	/
COc1ccc(CN(C)Cc2cc(=O)n3[nH]c(-c4cccc(C)c4)cc3n2)cc1	i	/	/	/	/
COCCN1CCCC[C@]2(C[C@H](C(=O)O)[C@H](c3ccco3)N2C(=O)Cc2cccs2)C1=O	/	/	-25*	/	?
NC(=O)Cc1c[nH]c2ncc(-c3ccccc3F)cc12	35µM*	7%[87.6 µM]	-38*	4%[87.6 µM]	?
Cc1cnc(Nc2ccc(CN3CCOCC3)cc2)nc1Nc1cccc(S(=O)(=O)NC(C)(C)C)c1	/	?	-16	76%	-2%
COc1ccccc1C1C=C(C(=O)O)Nc2c(C(=O)Nc3ccc(C)cc3)cnn21 (stereo not drawn)	i	/	/	/	/
CCc1cccc(NC(=O)c2cc(-c3ccc[nH]3)n[nH]2)c1	i	4%	-30*	32%	9.2µM*
O=C(O)c1cccc(Nc2ncnc3ccc(Br)cc23)c1	?	0%	-26*	10%	?
Cc1ccc2c(c1)C(c1ccccc1)N(C(=O)c1ccccc1F)CC(=O)N2 (stereo not drawn)	?	-3%	-14	-17%	/
COC(=O)C(CC(CC(C(=O)OC)C(=O)OC)(C(=O)OC)C(=O)OC)C(=O)OC	i	/	/	/	/
Cc1c(CCC(=O)NCc2ccccc2)c(=O)oc2cc(O)ccc12	i	/	/	/	/
SMILES	KDM5B inh	SNCA viab count	IP6K1 inhibitor	SNCA expr inhib	IP6K1 conf
CCCCCNC(=O)c1cc(-c2ccccc2C(F)(F)F)nc2c1cnn2C	/	/	3	/	/
COCCn1c(C)c(C)c(S(=O)(=O)c2ccccc2)c1NC(=O)C(C)C	i	/	/	/	/
Cn1nnnc1Sc1ncnc2scc(-c3ccc4c(=O)ccoc4c3)c12	/	/	/	/	-17%
CC(C)COc1ccc(C(=O)Nc2cccc3cccnc23)cc1	i	/	/	/	/
Cc1ccc(NC(=O)/C(C#N)=C/c2cc(C)n(-c3ccc(Br)cc3)c2C)cc1C	?	?	-29*	?	-11%
N#Cc1ccc(C=Nc2ccc(OC(F)(F)C(F)F)c(N=Cc3ccc(C#N)cc3)c2)cc1	i	/	/	/	/
O=C(Nc1cccc(F)c1)Nc1ccnn1C1CCN(C(=O)C2CCC2)CC1	i	4%	-32*	19%	-5%
COc1ccc(-c2ccc3ncc4c(c3c2)n(-c2ccc(N3CCNCC3)c(C(F)(F)F)c2)c(=O)n4C)cn1	/	30µM*!	-15	?	-28%
O=C(NCc1nc(-c2cccc(F)c2)c(-c2ccccn2)[nH]1)[C@@H]1C[C@@H](O)CN1	i	-3%	-30*	2%	-7%
CC(c1cccc2ccccc12)N(C(=O)c1cccs1)C1CC1 (stereo not drawn)	i	/	/	/	/
CCOc1ccc(C2Cn3nnc(-c4nc(-c5ccsc5)no4)c3CO2)cc1 (stereo not drawn)	25µM*	-1%	-27*	31%	-14%
NCC(=O)Nc1ccc(-n2nc(C(F)(F)F)cc2-c2ccc3c(ccc4ccccc43)c2)cc1	/	?	-35*	34%	?
CC1(CNc2ccccc2)COc2ccc(C(=O)NCCc3cnc[nH]3)cc2N1 (stereo not drawn)	?	-2%[87.6 µM]	-40*	-10%[87.6 µM]	?
O=C(c1ccc(F)c(F)c1Nc1ccc(I)cc1F)N1CC(O)([C@H]2CCCCN2)C1	/	-3%	/	8%	-3%
CCC(=O)N1CCC(O)(c2ccccc2)[C@H](N2CCCC2)C1 (stereo partly drawn)	?	-4%	18	32%	/
COc1ccc(Nc2nc(-c3ccc(CN(C)C(C)=O)cc3)cs2)cc1	i	/	/	/	/
